tim23-1 inh – growth inhibitors of tim23-1 mutant yeast, primary screen, luminescence, uHTS | 330,000 compounds, 1.3% hits | inhibition, % at 20 µM | S. cerevisiae tim23-1 growth, BacTiter-Glo luminescence, 24 h;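 active = growth inhibition of the mutant yeast at or above 50%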;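 note: temperature-sensitive mutant grown at 25 °C; plate controls were DMSO-treated mutant yeast for no effect and medium wells lacking yeast for full effect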
tim10-1 inh – growth inhibitors of tim10-1 mutant yeast, primary screen, luminescence, uHTS | S. cerevisiae tim10-1 ts strain growth, BacTiter-Glo, 24 h | inhibition, % at 20 µM | 330,000 compounds, 2.2% hits;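 active = inhibition of at least 40%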;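 note: mutant grown at 25 °C; 0% = DMSO wells with yeast and 100% = wells holding no yeast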
NALP3 yeast inh – NALP3 inflammasome inhibitors in reconstituted yeast, primary screen, luminescence, uHTS | Yeast reconstituted NLRP3/ASC/caspase-1, beta-gal luminescence, 24 h | inhibition, % at 10 µM | 330,000 compounds, 0.39% hits;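 active = inhibition of 50% or more; inactive = inhibition below 50%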;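 note: plate controls were induced DMSO wells for no effect and uninduced yeast grown without galactose for full effect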
NALP1 inh – NALP1 inflammasome inhibitors in reconstituted yeast, colorimetric, S. cerevisiae, triplicate retest; S. cerevisiae NALP1/ASC/caspase-1 growth, X-gal OD620, 72 h; inhibition, % at 10 µM; 280,000 compounds, 0.61% hits; AID 2071, 2009; in the data active = inhibition mostly above about 24%, no sharp cut-off; inactive = mostly below about 32%
PfHsp90 yeast 2 – growth inhibition of PfHsp90-expressing yeast, primary screen, antimalarial PfHsp90 inhibitor project, S. cerevisiae, BacTiter-Glo luminescence, single point, set 2; inhibition, % at 9.4 µM; 310,000 compounds, 0.32% hits; BacTiter-Glo ATP, 48 h; yeast lacking PDR1 and PDR3 efflux regulators;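 active = every replicate shows inhibition above about 80%, whatever the replicate mean, limit read from the data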;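 note: 0% = DMSO neutral controls and 100% = 20 µM radicicol positive controls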
TIM10 inh – growth inhibitors of isogenic TIM10 control yeast, primary screen, counter-screen for tim10-1 yeast inhibitor project, luminescence, uHTS; S. cerevisiae TIM10 strain growth, BacTiter-Glo luminescence, 24 h; inhibition, % at 10 µM; 330,000 compounds, 1.4% hits; AID 463195, 2010;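 active = inhibition of 40% or more at the single tested concentration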;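 note: wild-type TIM10 isogenic control strain grown at permissive 25 °C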
tim10 confirm – growth inhibitors of wild-type TIM10 yeast, confirmation, counter-screen for tim10-1 synthetic lethality project, single concentration, luminescence, S. cerevisiae | inhibition, % at 10 µM | 4,600 compounds, 63% hits | S. cerevisiae tim10 strain growth, BacTiter-Glo luminescence, 24 h | shares compounds with TIM10 inh | AID 463215, 2010;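 active = inhibition of yeast growth at or above a set limit in either of two replicates at 10 µM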;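 note: this counterscreen used the strain with wild-type TIM10; 0% = yeast with DMSO and 100% = medium wells lacking yeast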
tim23-1 confirm – tim23-1 mutant yeast growth inhibitors, confirmation, luminescence, single concentration. inhibition, % at 20 µM. 4,400 compounds, 83% hits. shares compounds with tim23-1 inh. S. cerevisiae tim23-1 growth, BacTiter-Glo luminescence, 24 h;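 active = inhibition above about 39% in either of two replicate wells at 20 µM, limit read from the data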;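 note: temperature-sensitive tim23-1 mutant grown at 25 °C; 0% = DMSO wells with yeast and 100% = medium wells without yeast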
* = called active by the depositor; x = not tested or not shown. This is a sample that favours compounds with a hit; in the whole collection about 4.1% have one here.

SMILES	tim23-1 inh	tim10-1 inh	NALP3 yeast inh	NALP1 inh	PfHsp90 yeast 2	TIM10 inh	tim10 confirm	tim23-1 confirm
O=C1C(=O)c2ccc(-c3ccccc3)cc2-c2ccccc21	59*	36	12	-71	x	44*	61*	56*
COc1ccc(NC(=O)CN(C)C(=O)C23CC4CC(CC(C4)C2)C3)cc1	40	25	15	1	3	10	x	x
Cc1cc(C2CCCCC2)n(O)c(=O)c1	66*	38	29	x	109*	59*	62*	53*
CC1=NN(C(N)=S)C(=O)C1N=Nc1c(Br)cc(Br)cc1Br (stereo not given)	60*	35	36	10	-85	45*	60*	63*
O=C(c1cccc(C(=O)N(c2ccccn2)C2CCCCC2)c1)N(c1ccccn1)C1CCCCC1	28	39	4	6	-22	7	x	x
Oc1ccc(Cl)cc1Cc1cc(Cl)ccc1O	73*	-8	12	69	107*	50*	63*	8
Cc1ccc(-n2c(-c3ccc(Cl)cc3)n[nH]c2=S)c(C)c1	55*	24	1	-12	-16	47*	49*	42*
N/C(=N\OC(=O)c1ccc(Cl)c([N+](=O)[O-])c1)c1ccccc1	81*	34	34	20	13	72*	72*	78*
CC(OC(=O)c1ccc2c(c1)OCCO2)C(=O)NC1CCCCC1C (stereo not given)	2	-6	13	x	0	-3	x	x
CCC1CCCCN1C(=S)NC(=O)c1cc(Br)ccc1Cl (stereo not given)	58*	35	29	x	-16	53*	52*	53*
O=C(NCC(=O)N(c1ccccc1F)C(C(=O)NC1CCCC1)c1ccncc1)c1ccco1 (stereo not given)	7	-6	8	-14	-28	9	x	x
CC(=O)Nc1cccc(/C(C)=N/Nc2nc3ccccc3s2)c1	20	7	3	0	4	-3	x	x
O=C(Nc1ccc(-c2cn3ccccc3n2)cc1)c1ccco1	59*	-18	44	46	22	44*	1	59*
Cc1ccn2cc(C(=O)Nc3nnc(C)s3)nc2c1	25	20	12	7	-1	20	x	x
Cc1nc2ccccc2n1C(=O)c1ccccc1[N+](=O)[O-]	50	34	3	27	-14	50*	47*	40*
COc1ccc([N+](=O)[O-])cc1NCC(=O)Nc1cc(S(=O)(=O)N2CCCCC2)ccc1C	3	-3	15	x	x	1	x	x
Brc1ccc(OCc2nc(-c3ccccn3)n[nH]2)cc1	52*	19	42	-4	-25	6	x	53*
CCOC(=O)CSC1=NC(=O)/C(=C\c2ccc(Cl)cc2)S1	71*	38	38	17	64	50*	58*	45*
CC(=O)c1ccc(N2CCN(C(=O)/C=C/c3ccc4ccccc4n3)CC2)cc1	50*	24	37	3	1	64*	76*	40*
CC(C)CC1NC(=O)C(CC(C)C)N(CO)C1=O (stereo not given)	x	x	x	x	-3	x	x	x
N/C(Cc1ccc(Cl)cc1)=N\OC(=O)C1CCCCC1	79*	29	10	47*	-12	87*	-12	53*
COc1ccc(CCN2CC(C(=O)NCc3ccccc3)CCC2=O)cc1 (stereo not given)	3	-1	14	36	15	-9	x	x
Cc1ccc(Nc2ncccc2C(N)=O)cc1[N+](=O)[O-]	56*	24	9	30	-6	43*	40*	69*
O=S(=O)(c1ccccc1)N1CCN(c2ncccn2)CC1	23	9	20	5	42	6	x	x
O=C1NCCN1Cc1ccccc1	1	1	2	8	x	-4	x	x
SMILES	tim23-1 inh	tim10-1 inh	NALP3 yeast inh	NALP1 inh	PfHsp90 yeast 2	TIM10 inh	tim10 confirm	tim23-1 confirm
O=C1Nc2ccc(Br)cc2/C1=C/C(=O)c1ccc2c(c1)OCO2	73*	17	17	x	106*	53*	64*	-70
CSc1ccc(C2N=C(c3ccccc3)NO2)cc1 (stereo not given)	21	-8	21	26	18	26	x	x
CCN(CCCNC(=O)CN1C(=O)COc2ccc(S(=O)(=O)N3CCC(C)CC3)cc21)Cc1ccccc1	-21	3	7	21	-6	2	x	x
CC(=O)SC(C[N+](=O)[O-])c1cn(C(C)=O)c2ccccc12 (stereo not given)	89*	27	9	12	124*	80*	86*	-76
CCc1c(C)nc(Nc2nc(C)c3ccc(OC)cc3n2)[nH]c1=O	42	31	7	2	6	31	x	x
O=C(NC(=S)Nc1ccccc1N1CCN(C(=O)c2ccccc2)CC1)c1ccccc1F	33	29	8	12	-68	25	x	x
Cc1cc(-c2ccc(Cl)cc2)n2nc(N)nc2n1	6	10	11	10	-1	7	x	x
CCOC(=O)C1CCN(c2cc3c(cc2NC(=O)c2ccccc2F)n(C)c(=O)n3C)CC1	15	9	-2	17	-31	-12	x	x
Clc1ccc(-c2csc(=Nc3cccnc3)n2CCCn2ccnc2)cc1Cl	20	27	15	-7	-9	32	x	x
Cc1ccc(S(=O)(=O)n2ccc(OC(=O)c3cccs3)n2)cc1	58*	39	12	0	8	32	x	57*
CCN(CC)CCN1C(=O)/C(=C\c2ccc(Cl)c([N+](=O)[O-])c2)SC1=Nc1ccc(OC)cc1	66*	0	39	44*	-16	41*	35*	57*
O=C1c2ccccc2C(=O)c2c1ncn2-c1ccccc1	50	39	24	54	-43	46*	4	45*
COc1cccc(/C=N/NC(=O)C(=O)Nc2ccccc2OC(F)(F)C(F)F)c1O	54*	-2	17	10	92*	45*	56*	61*
O=C1CC(/C=C/c2ccccc2)=Nc2ccccc2N1	13	17	36	3	-25	20	x	x
Cc1ccn2cc(C(=O)Nc3ccc4c(c3)OCCO4)nc2c1	50*	29	30	18	-13	44*	25	49*
Cc1ccc(C(=O)COC(=O)c2cn3ccccc3n2)cc1	57*	20	27	5	0	48*	42*	69*
Cc1ccc(NC(=S)NCc2ccc(Cl)cc2)c(OC(F)F)c1	32	24	10	0	-22	22	x	x
COc1ccc(Nc2nc(N)c([N+](=O)[O-])c(NC3CCCCC3)n2)cc1	62*	39	25	4	-101	23	x	52*

From PubChem BioAssay
